Data from PubChem BioAssay AID434982 (The Scripps Research Institute Molecular Screening Center, 2010).
Hit rate of the full screen: of about 15,000 compounds, about 60 (0.4%) were called active. Rule as the data show it: active = activation above about 2.2%; inactive = the rest. What follows is part of a selection rich in actives, with near analogues and random picks from the rest.

Experiment: activates NOTCH signaling in reporter cells (AID 434982)
Details: NOTCH signaling luciferase reporter cells, luminescence; at 2.5 µM; hits give high values

activation, inactive:
COc1ccc(NC(=S)Nc2ccc(F)cc2F)c([N+](=O)[O-])c1 -0.83%, COC(=O)c1sccc1S(=O)(=O)Nc1ccccc1Sc1ncnc2c(C)csc12 -0.68%, S=C1NCN(CCCn2ccnc2)CN1 0.16%, COC(=O)c1ccc(S(=O)(=O)N2CCN(c3ccc([N+](=O)[O-])cn3)CC2)n1C 0.16%, CCCCc1ccc(-n2c(-c3ccc(F)cc3)coc2=O)cc1 -0.29%, Cc1nnsc1C(=O)NN(C)c1ccc([N+](=O)[O-])cn1 -0.31%, CC(C)(C)OC(=O)n1ccc2cc(Br)ccc21 -0.83%, Cn1nccc1NC(=O)CC(CC(=O)O)c1ccccc1 (stereo unspecified) 0.57%, CC(C)S(=O)(=O)c1cscc1N/C=C(/C#N)C(=O)C1CC1 0%, COc1ccc(CCN=C(C)c2cc(Cl)cc(Cl)c2O)cc1OC -0.13%, CNC(=S)NNC(=O)CSc1cccs1 1.08%, O=C(Nc1ccccc1N1CCOCC1)NC1CCN(C(=O)OCc2ccccc2)CC1 -0.87%, CCOC(=O)CCC(=O)OC(C(=O)c1ccccc1)c1ccccc1 (stereo unspecified) -0.16%, COC(=O)c1ccccc1-c1c2ccc(=O)cc-2oc2cc(O)ccc12 -0.07%, O=C(O)CC1(CC(=O)Nc2ccc(N3CCCCC3)cc2)CCCCC1 -0.6%, N#CC(C#N)=Cc1cccn1-c1ccc(C(F)(F)F)cc1 -0.29%, Cc1c(NC(=S)Nc2ccccc2)c(=O)n(-c2ccccc2)n1C -0.19%, N#C/C(=C\C=C\c1ccccc1)c1nc2ccccc2[nH]1 -5.39%, O=C(CN1C(=O)/C(=C/c2ccccc2Cl)N=C1c1ccccc1)c1ccccc1 -0.14%, O=C1c2cc(S(=O)(=O)Oc3ccccc3)ccc2-c2ccc(S(=O)(=O)Oc3ccccc3)cc21 -1.18%, COc1cccc(/C=N/NC(=S)Nc2cc(C(F)(F)F)cc(C(F)(F)F)c2)c1O -0.66%, Cn1/c(=N\N=C2CCCCC2)sc2ccccc21 0.03%, Cc1ccc(S(=O)(=O)N/N=C/c2ccc(O)cc2O)cc1 -0.7%, Clc1ccc(C=NCc2cccnc2)c(Cl)c1 -0.28%, O=S(=O)(NC1Cc2ccccc2C1)c1ccc(-c2csnn2)cc1 -0.03%, Cc1cc(C(F)(F)F)nc2c(-c3noc(-c4ccccc4)n3)cnn12 -0.99%, O=C(O)CC1(CC(=O)Nc2ccccc2-n2cccn2)CCCCC1 -0.3%, Cc1cccc(Cl)c1NC(=S)NCCNC(=O)OC(C)(C)C -0.1%, OC(COc1ccc(Cl)c(Cl)c1)CN1CCC(Nc2nccc(C(F)(F)F)n2)CC1 (stereo unspecified) -0.76%, CSc1sc(C(=O)Nc2cccc(Cl)c2)c(-c2cccs2)c1C#N -0.76%, N#C/C=C/c1ccc(C(F)(F)F)cc1[N+](=O)[O-] -0.41%, Cc1onc(-c2ccccc2Cl)c1NC(=O)N1c2ccc(F)cc2CCC1C (stereo unspecified) -0.44%, N#Cc1c(-c2ccccc2)c(-c2ccccc2)n[nH]c1=O -0.27%, Cn1c(=O)c2c(ncn2Cc2nnc(-c3ccccc3)o2)n(C)c1=O -0.05%, O=c1[nH]c2ccccc2c(=O)n1CCSc1ccc(Cl)cc1 -0.73%, O=C(O)/C=C/C(=O)Nc1ccc(NC(=O)c2ccccc2O)cc1 0.22%, Cc1noc(C)c1S(=O)(=O)NCc1cc(F)cc2c1OCOC2 -0.53%, COc1cccc(NC(=S)NNC(=S)NC2CC3CCC2C3)c1 (stereo unspecified) -0.54%, CS(=O)(=O)Nc1ccc(/C(N)=N/OC(=O)c2cccs2)cc1 -0.39%, CC1(C)C2CC[C@](C)(C2)C1NC(=O)c1c(Cl)cccc1Cl (stereo partly specified) -0.41%, Oc1ccccc1C=NCCCN=Cc1ccccc1O -0.99%, COC(=O)C1=C(NNc2ncc(Cl)cc2C(F)(F)F)CSC1 -0.05%, Cn1cc(Cl)c(/C=C(\C#N)C(N)=O)n1 -0.29%, O=C1Nc2ccccc2C12NNC(=S)NN2 -0.45%, Nc1nc(C23CC4CC(CC(C4)C2)C3)cs1 -0.6%, CCOC(=O)CCSc1cc(-n2cccc2)c(Cl)cc1[N+](=O)[O-] -0.25%, O=C(Nn1cnnc1)c1ccc([N+](=O)[O-])cc1 -0.58%, COC(=O)c1scc(S(=O)(=O)Cc2ccco2)c1N/N=C(\C#N)S(=O)(=O)C(C)C 0.15%, N#Cc1nccnc1N1CCN(C(=O)c2ccccc2)CC1 -0.2%, CSc1nnc(-c2ccc(C(F)(F)F)cn2)o1 0.03%, CSc1nsc(SC)c1C(=O)NC(=O)NNc1ccc(F)c(Cl)c1 -0.35%, O=C(/C(=N\N=C\c1ccc2c(c1)OCO2)c1ccccc1)c1ccccc1 -0.24%, CCOC(=O)/C(C#N)=C/NNc1c(C)csc1C(=O)OC 0.05%, Cc1ncn2cc(-c3ccc(Cl)cc3Cl)[nH]c(=O)c12 -0.34%, O=c1o[nH]c(-c2ccccc2)c1N=Nc1c(F)cccc1Cl 0.09%, CCCN(CCC)S(=O)(=O)c1ccc(C(=O)Oc2c(C)cccc2OC)cc1 0.36%, COc1ccc2cc(/C(C)=N/OC(=O)Nc3ccccc3)ccc2c1 0.13%, O=C(O)c1ncoc1-c1cccc(Cl)c1 -0.29%, CS(=O)(=O)c1csc(C(=O)NCc2cccnc2)c1Cl -0.31%, Cc1oc(C(C)(C)C)cc1C(=O)NC1Cc2ccccc2C1 -0.44%, O=C(N/N=C/c1cccs1)C(=O)Nc1ccc(Cl)c(Cl)c1 -0.5%, Cc1nc2c(ncn2-c2ccccc2)c(=O)n1NC(=O)CN1CCCC1 -4.07%, Cc1cc(C(=O)NCCNS(=O)(=O)c2ccc(Cl)cc2)c(C)o1 -0.14%, COC(=O)c1sc(SC)c(-c2ccn[nH]2)c1C 0.4%, COC(=O)/C(=C/c1ccccc1)c1ccccc1 -0.19%, O=C(Cc1cc(F)cc(F)c1)n1nccc1-c1cccs1 -0.68%, CSc1cccc(NC(=O)C(=O)NCCc2ccccn2)c1 -1.05%, COc1cccc(/C=C2\SC(=S)C(N)C2=O)c1OC (stereo unspecified) 0.34%, O=C1c2ccccc2C(=O)N1CNc1ccc(C2CCCCC2)cc1 -0.31%, CNC(=S)Nc1cscc1S(=O)(=O)c1ccc(Cl)cc1 -0.17%, CSc1ccc(Br)cc1 0.1%, CC(=O)N1c2ccccc2C=Cc2ccccc21 -5.39%, O=C(O)CC(CC(=O)Nc1cc(C(F)(F)F)ccc1N1CCOCC1)c1ccccc1 (stereo unspecified) -0.05%, CCSC(=O)NCc1ccccc1 -0.05%, O/N=C/c1ccc(F)c(Cl)c1 0.44%, CCOC(=O)c1sc(SCCS(=O)(=O)c2ccc(Cl)cc2)c(C#N)c1-c1ccccc1 -0.58%, O=[N+]([O-])c1ccc(CSc2nnc(-c3ccncc3)o2)cc1 0.14%, N#CC1(C#N)C(c2ccc(Cl)c(Cl)c2)C1(C#N)C#N -0.6%, Cc1ccc(S(=O)(=O)NC(=O)NNc2ncnc3scc(-c4ccccc4)c23)cc1 -0.88%, Cc1ccc(CSC(=N)N)cc1 0.1%, CNC(=S)NNC(=O)c1cc(C)on1 -0.11%, COc1cc(CC/C(C)=N/O)ccc1O 0.52%, Cc1noc(C)c1C(=O)Oc1cccc2cccnc12 0.63%, CN(C)/C=C1/C(=O)NN=C1CSc1ccc(Cl)cc1 -0.25%, COC(=O)C(C#N)c1ccc(C(F)(F)F)cc1[N+](=O)[O-] (stereo unspecified) -0.67%, c1ccc2c(-c3csc(-c4ccc5c(c4)OCCO5)n3)csc2c1 -0.45%, Cc1nc2ccccn2c1C(=O)N/N=C/c1cn(-c2ccccc2)nc1-c1cccs1 -0.2%, COc1cc(C=C(C#N)C#N)cc(OC(C)=O)c1OC(C)=O -0.27%, CC1CN(c2ccc(NC(=S)NCc3cccs3)cc2)CC(C)O1 (stereo unspecified) -0.73%, Cc1ccc(Oc2c(C)[nH]c(=S)[nH]c2=O)cc1 -0.61%, NC(=O)C1CCN(CC(O)CSc2ccc(F)cc2)CC1 (stereo unspecified) -5.86%, COC(=O)c1ccc2snnc2c1 -0.29%, O=C(CN1CCOCC1)NNC(=O)c1cccs1 -0.03%, CCOC(=O)C(=CNc1cc(C(F)(F)F)ccc1NCc1ccccc1)C(=O)OCC -0.25%, O=c1[nH]/c(=C/c2ccc(OC(F)(F)F)cc2)c(=O)[nH]/c1=C/c1ccc(OC(F)(F)F)cc1 -0.83%, COC(=O)c1ccccc1NC(=O)c1ccc(Oc2cc(Cl)cc(Cl)c2)o1 -0.31%, N/C(Cc1cccs1)=N\OC(=O)c1ccccc1 -0.76%, CCOC(=O)C(=CNc1nc(-c2ccc(Cl)cc2)cs1)C(=O)OCC -0.64%, COC(OC)c1ccc(C#N)c(SCC(=O)Nc2ccc(C(F)(F)F)cc2)n1 -0.25%, Cc1nc(-c2ccccc2)sc1-c1nnc(C2CC2)o1 -0.45%, CC(=O)/C(=C\N(C)C)c1ncccc1[N+](=O)[O-] 0%
